Read-out in experiment [1]: Collagen I, COL1A1 (gene 1277)
Put plainly: BSK_MyoF_CollagenI: BioMAP Diversity Plus: MyoF Assay for Collagen I Biomarker Activity (AID 2284238). The conditions noted are these: primary human lung fibroblasts. In a few lines:
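Measured by ELISA: Collagen I from human lung fibroblasts 24 h after compound addition, analysed for signal gain with DMSO as baseline; overt toxicity read from SRB staining of parallel cultures at the same time.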

Read-out in experiment [2]: Collagen III, COL3A1 (gene 1281)
Put plainly: BSK_MyoF_CollagenIII: BioMAP Diversity Plus: MyoF Assay for Collagen III Biomarker Activity (AID 2284239). The conditions noted are these: primary human lung fibroblasts. In short, it runs like this: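 Multiplexed cell assay in lung fibroblasts, harvested at 24 h post-dose. Collagen III detected by ELISA, with positive-direction fitting relative to DMSO vehicle.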

Read-out in experiment [3]: Interleukin 17F (IL17F), IL17F (gene 112744)
Put plainly: BSK_BT_xIL17F: BioMAP Diversity Plus: BT Assay for Interleukin 17F (IL17F) Biomarker Activity (AID 2284243). The conditions noted are these: primary human B cells with PBMC. In short, it runs like this: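 Luminex readout of IL-17F secretion, 24 h; cells: human B cells with PBMC; positive-direction analysis, DMSO control.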

Read-out in experiment [4]: Actin alpha 1 (ACTA1), ACTA1 (gene 58)
Put plainly: BSK_MyoF_ACTA1: BioMAP Diversity Plus: MyoF Assay for Actin alpha 1 (ACTA1) Biomarker Activity (AID 2284244). The note with it: primary human lung fibroblasts. In short, it runs like this:
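Human lung fibroblasts (MyoF system) dosed with test chemical for 24 h; α-SMA measured by ELISA. Gain of signal fitted relative to DMSO negative control as baseline.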

Read-out in experiment [5]: Interleukin 2 (IL2), IL2 (gene 3558)
The experiment can be described thus: BSK_BT_xIL2: BioMAP Diversity Plus: BT Assay for Interleukin 2 (IL2) Biomarker Activity (AID 2284245). The note with it: primary human B cells with PBMC. In a few lines: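 Human B cells co-cultured with PBMC, exposed to test chemical for 24 h. Secreted IL-2 quantified by Luminex xMAP bead immunoassay; activity fitted in the positive direction relative to DMSO vehicle baseline.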

Read-out in experiment [6]: Collagen IV, COL4A1 (gene 1282)
The experiment can be described thus: BSK_MyoF_CollagenIV: BioMAP Diversity Plus: MyoF Assay for Collagen IV Biomarker Activity (AID 2284247). The note with it: primary human lung fibroblasts. In a few lines:
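Primary human lung fibroblasts were exposed to test chemicals and sampled 24 h after dosing. Collagen IV levels were measured by ELISA and fitted in the positive direction against DMSO as negative control and baseline.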

Read-out in experiment [7]: Monokine induced gamma interferon (MIG), CXCL9 (gene 4283)
Put plainly: BSK_KF3CT_MIG: BioMAP Diversity Plus: KF3CT Assay for Monokine induced gamma interferon (MIG) Biomarker Activity (AID 2284248). The note with it: primary human keratinocytes with fibroblasts. In a few lines: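 MIG in dosed human skin co-cultures was measured by ELISA at 24 h, relative to DMSO.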

Read-out in experiment [8]: Vascular cell adhesion molecule 1 (VCAM1), VCAM1 (gene 7412)
The experiment can be described thus: BSK_BF4T_VCAM1: BioMAP Diversity Plus: BF4T Assay for Vascular cell adhesion molecule 1 (VCAM1) Biomarker Activity (AID 2284249). The note with it: primary human bronchial epithelial cells with fibroblasts. In a few lines: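 Human bronchial epithelial cell and dermal fibroblast co-culture exposed 24 h. VCAM-1 measured by ELISA; parallel SRB total-protein staining for cytotoxicity. Fitted in positive direction relative to DMSO.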

Read-out in experiment [9]: Collagen I, COL1A1 (gene 1277)
Put plainly: BSK_hDFCGF_CollagenI: BioMAP Diversity Plus: hDFCGF Assay for Collagen I Biomarker Activity (AID 2284250). The conditions noted are these: primary human foreskin fibroblasts. In short, it runs like this: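 Primary human foreskin fibroblasts (hDFCGF system) exposed to chemical for 24 h; Collagen I measured by ELISA. Activity fitted in the positive direction relative to DMSO baseline, with SRB total-protein staining in parallel cultures for overt cytotoxicity.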

Read-out in experiment [10]: Interferon-inducible T-cell alpha chemoattractant (ITAC), CXCL11 (gene 6373)
The experiment can be described thus: BSK_hDFCGF_ITAC: BioMAP Diversity Plus: hDFCGF Assay for Interferon-inducible T-cell alpha chemoattractant (ITAC) Biomarker Activity (AID 2284251). The conditions noted are these: primary human foreskin fibroblasts. In short, it runs like this: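 ELISA readout of I-TAC after 24 h chemical exposure; human dermal foreskin fibroblast primary cells. Positive-direction fitting vs DMSO baseline. Parallel SRB total-protein staining (0.1% SRB after 10% TCA fixation, 560 nm) flags cytotoxicity.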

Read-out in experiment [11]: Plasminogen activator inhibitor-1 (PAI1), SERPINE1 (gene 5054)
Put plainly: BSK_KF3CT_PAI1: BioMAP Diversity Plus: KF3CT Assay for Plasminogen activator inhibitor-1 (PAI1) Biomarker Activity (AID 2284252). The conditions noted are these: primary human keratinocytes with fibroblasts. In a few lines:
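Human primary keratinocyte/foreskin fibroblast co-culture was dosed with compound and sampled at 24 h. PAI-1 was quantified by ELISA, with activity fitted in the positive direction relative to DMSO vehicle as baseline.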

Read-out in experiment [12]: Monocyte Chemoattractant Protein-1 (MCP1), CCL2 (gene 6347)
The experiment can be described thus: BSK_IMphg_MCP1: BioMAP Diversity Plus: IMphg Assay for Monocyte Chemoattractant Protein-1 (MCP1) Biomarker Activity (AID 2284253). The conditions noted are these: primary human endothelial cells with macrophages. In a few lines:
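Human venular endothelial cells co-cultured with macrophages; MCP-1 measured by ELISA 24 hours post-dose and fitted against DMSO. Cytotoxicity monitored by SRB total-protein staining in parallel cultures.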

Read-out in experiment [13]: Interleukin-8 (IL8), CXCL8 (gene 3576)
Put plainly: BSK_KF3CT_IL8: BioMAP Diversity Plus: KF3CT Assay for Interleukin-8 (IL8) Biomarker Activity (AID 2284254). The note with it: primary human keratinocytes with fibroblasts. In short, it runs like this:
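Using parallel SRB-stained cultures to flag overt toxicity, the study quantified IL-8 by ELISA in human keratinocyte–foreskin fibroblast co-cultures 24 h after dosing, with DMSO as negative control and baseline.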

Read-out in experiment [14]: Macrophage Inflammatory Protein-1 Alpha (MIP1a), CCL3 (gene 6348)
The experiment can be described thus: BSK_IMphg_MIP1a: BioMAP Diversity Plus: IMphg Assay for Macrophage Inflammatory Protein-1 Alpha (MIP1a) Biomarker Activity (AID 2284255). The conditions noted are these: primary human endothelial cells with macrophages. In a few lines:
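Co-culture of human venular endothelial cells and macrophages exposed to compounds for 24 h; MIP-1a measured by ELISA relative to DMSO. Cytotoxicity assessed in parallel cultures by sulforhodamine B total-protein staining at 560 nm.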

Values joined by “and” are separate entries in the source; they are usually repeats but may differ in a detail not shown here. Equal entries are not always repeated. More than one record can exist for a structure, and the calls need not agree. Active and inactive are the calls of the source. How the source made its calls: active means hit-call score of the fitted dose curve at least 0.9, where 1 is the maximum; inactive means score below 0.9.

As to `O=[N+]([O-])c1ccc2c3c(cccc13)CC2`, the outcome in experiment [1], in [2], in [3], in experiment [4], in experiment [5] and in [6] was inactive.
On to `CCOP(=S)(OCC)SCCS(=O)(=O)CC`, for which the outcome in experiment [1], in [2], in experiment [3], in experiment [4] and in experiment [6] was inactive. Also, in experiment [5], the AC50 was 23.9 µM (active).
For `O=C(O)C(F)(F)C(F)(F)C(F)(F)C(F)(F)C(F)(F)C(F)(F)C(F)(F)C(F)(F)C(F)(F)C(F)(F)F`, the half-maximal activity concentration (AC50) is 2.19 µM (active) and 2.25 µM (active) in [1]; 2.59 µM (active) and 2.58 µM (active) in [2]; 2.74 µM (active) and 2.55 µM (active) in experiment [4]; 816 nM (active) and 843 nM (active) in experiment [6]; 6.52 µM (active) and 5.48 µM (active) in experiment [7]; 4.89 µM (active) and 5.89 µM (active) in experiment [8]. Moreover, the AC50 in [9] was 3.39 µM (active); in experiment [10] it was 5.59 µM (active); in [11], 2.66 µM (active) and 4.56 µM (active); in experiment [13], 3.33 µM (active) and 5.2 µM (active). Further, the result in experiment [3], in [5], in experiment [9], in experiment [12] and in [14] was inactive.
For the compound `O=C(OC1CCCCC1)c1ccccc1C(=O)OC1CCCCC1`, the AC50 is 13 µM (active) in [1]; 16.6 µM (active) in experiment [2]; 30.8 µM (active) in experiment [3]; 12.5 µM (active) in [4]; 30.9 µM (active) in [5]. Also, the result in experiment [6] was inactive.
As to `COC[C@H](C)N(C(=O)CCl)c1c(C)csc1C`, the result in [1], in experiment [2], in [3], in experiment [4], in experiment [5] and in experiment [6] was inactive.
`CCNc1nc(NC(C)(C)C)nc(SC)n1`: the outcome in experiment [1], in [2], in experiment [4], in experiment [5] and in experiment [6] was inactive. Besides, the AC50 in experiment [3] is 20 µM (active).
For the compound `COP(=S)(OC)Oc1ccc(S(=O)(=O)N(C)C)cc1`, the result in experiment [1], in experiment [2], in experiment [3], in experiment [4], in experiment [5] and in experiment [6] was inactive.
On to `NC(=S)Nc1ccccc1`, for which the outcome in [1], in [2], in [3], in experiment [4], in experiment [5] and in experiment [6] was inactive.
Take `CCOP(=S)(OCC)Oc1ccc(S(C)=O)cc1` (configuration not stated): the outcome in experiment [1], in experiment [2], in experiment [3], in experiment [4], in [5] and in experiment [6] was inactive.
`CC(=O)OC(c1ccccc1)C(Cl)(Cl)Cl` (configuration not stated): the result in experiment [7], in experiment [9], in experiment [10], in experiment [11] and in [13] was inactive.
For the compound `CC(C)c1ccc(CO)cc1`, the outcome in experiment [1], in experiment [2], in [3], in experiment [4], in experiment [5] and in [6] was inactive.
For `Oc1c(I)cc(I)cc1I`, the half-maximal activity concentration (AC50) was 9.61 µM (active) in experiment [1], 3.97 µM (active) in experiment [2], 20 µM (active) in experiment [4] and 4.34 µM (active) in [6]. For the same compound, the result in experiment [3] and in [5] was inactive.
With `Oc1ccc(-c2ccccc2)cc1`, the result in experiment [1], in [3], in [4], in experiment [5] and in experiment [6] was inactive. Moreover, in experiment [2], the AC50 was 0.414 µM (active).
On to `COC(=O)Cc1ccccc1`, for which the outcome in [7], in experiment [9], in experiment [10], in experiment [11] and in experiment [13] was inactive.
Consider `O=C(O)CCC(F)(C(F)(F)F)C(F)(F)F`, for which the result in [1], in [2], in experiment [3], in [4], in experiment [5] and in experiment [6] was inactive. Besides, the outcome in experiment [7], in [8], in experiment [9], in experiment [10], in [11] and in experiment [12] was inactive. Further, the result in [13] and in [14] was inactive. Also, the AC50 in experiment [10] is 5.95 µM (active).
As to `CC(=O)C(Cl)C(=O)N(C)C` (configuration not stated), the outcome in [1], in [2], in [4] and in [6] was inactive. Also, the half-maximal activity concentration (AC50) is 28.8 µM (active) in experiment [3] and 34.4 µM (active) in experiment [5].
Regarding `ClC(Cl)=C(Cl)C(Cl)=C(Cl)Cl`, the AC50 in [1] is 29.7 µM (active); in [2], 3.97 µM (active); in [4] it was 3.97 µM (active). The result in [3], in experiment [5] and in [6] was inactive.
For `O=S(=O)(c1ccc(Cl)cc1)c1ccc(Cl)cc1`, the result in experiment [1], in [2], in [3], in experiment [4], in experiment [5] and in [6] was inactive.
As for `CCOC(=O)/C=C(C)/C=C/C[C@@H](C)CCCC(C)C`, the concentration at half-maximal activity (AC50) in experiment [1] is 32.5 µM (active); in experiment [2], 30.6 µM (active); in experiment [3], 25.6 µM (active); in experiment [4], 29.6 µM (active); in [5] it was 20 µM (active); in experiment [6] it was 7.11 µM (active).
`OCc1ccco1`: the result in experiment [1], in [2], in experiment [4], in experiment [5] and in [6] was inactive. In addition, the AC50 in experiment [3] was 9.51 µM (active).
Turning to `ClC1=C(Cl)[C@]2(Cl)[C@H]3[C@H]([C@H]4C=C[C@H]3C4)[C@@]1(Cl)C2(Cl)Cl`, the outcome in experiment [1], in experiment [5] and in experiment [6] was inactive. The values for the concentration at half-maximal activity (AC50) in [2], in [3] and in [4] were 5.43 µM (active), 27 µM (active) and 8.66 µM (active), respectively.

What is called AC50 is the concentration at which the activity in the assay is half-maximal.
